Laboratory results published in the supplement of paper PMC6555819.

Assays:
Assay in all cases: PBM binding z-score (relative to random genomic background probes); higher = stronger binding; sequences stand for … in GC…GCGATTGACAGCGTAGAATGAAGG
[1] = test system: FXR:RXRa (NR concentration 270 nM, RXRa partner concentration 90 nM)
Method in brief: (§1)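 For binding z-scores, the reference was random background probes on custom Agilent 4×180K protein-binding microarrays. These arrays were incubated 1 h with ligand-free nuclear receptor dimers in PBS pH 7.4, 2% milk, 0.02% Triton X-100, 1 mM DTT, 0.2 mg/mL BSA and 0.4 mg/ml salmon testes DNA. Fluorescence was scanned after antibody detection of each partner (one per run) and regression-normalized.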

[2] = test system: LXRa:RXRa (NR concentration 270 nM, RXRa partner concentration 90 nM)
Method in brief: as §1

[3] = test system: LXRa homodimer (NR concentration 270 nM)
Method in brief: as §1

[4] = test system: LXRb:RXRa (NR concentration 270 nM, RXRa partner concentration 90 nM)
Method in brief: as §1

[5] = test system: LXRb homodimer (NR concentration 270 nM)
Method in brief: as §1

[6] = test system: PPARa:RXRa (NR concentration 270 nM, RXRa partner concentration 90 nM)
Method in brief: as §1

[7] = test system: PPARg:RXRa (NR concentration 180 nM, RXRa partner concentration 90 nM)
Method in brief: as §1

[8] = test system: PPARg:RXRa 270nM:90nM, anti-RXR (NR concentration 270 nM, RXRa partner concentration 90 nM)
Method in brief: as §1

[9] = test system: PPARg:RXRa 30nM:10nM, anti-RXR (NR concentration 30 nM, RXRa partner concentration 10 nM)
Method in brief: as §1

[10] = test system: PPARg:RXRa 90nM:30nM, anti-RXR (NR concentration 90 nM, RXRa partner concentration 30 nM)
Method in brief: as §1

[11] = test system: PPARg:RXRa DBDmut IVT, anti-RXR (DBD mutation: RXRa K156A/R161A, NR concentration 270 nM, RXRa partner concentration 90 nM)
Method in brief: as §1

[12] = test system: PPARg:RXRa IVT, anti-PPARg (NR concentration 270 nM, RXRa partner concentration 90 nM)
Method in brief: as §1

[13] = test system: PPARg DBDmut:RXRa IVT, anti-PPARg (DBD mutation: PPARg1 K132A/R137A, NR concentration 270 nM, RXRa partner concentration 90 nM)
Method in brief: as §1

[14] = test system: PPARg DBDmut IVT, anti-PPARg (DBD mutation: PPARg1 K132A/R137A, NR concentration 270 nM)
Method in brief: as §1

[15] = test system: PPARg homodimer (NR concentration 180 nM)
Method in brief: as §1

[16] = test system: PXR:RXRa (NR concentration 270 nM, RXRa partner concentration 90 nM)
Method in brief: as §1

[17] = test system: PXR homodimer (NR concentration 270 nM)
Method in brief: as §1

[18] = test system: RARa:RXR (NR concentration 270 nM, RXRa partner concentration 90 nM)
Method in brief: as §1

[19] = test system: RARa homodimer (NR concentration 270 nM)
Method in brief: as §1

[20] = test system: RARb:RXRa (NR concentration 270 nM, RXRa partner concentration 90 nM)
Method in brief: as §1

Sequence | PBM binding z-score [1] | PBM binding z-score [2] | PBM binding z-score [3] | PBM binding z-score [4] | PBM binding z-score [5] | PBM binding z-score [6] | PBM binding z-score [7] | PBM binding z-score [8] | PBM binding z-score [9] | PBM binding z-score [10] | PBM binding z-score [11] | PBM binding z-score [12] | PBM binding z-score [13] | PBM binding z-score [14] | PBM binding z-score [15] | PBM binding z-score [16] | PBM binding z-score [17] | PBM binding z-score [18] | PBM binding z-score [19] | PBM binding z-score [20]
CTCGGAAGGTCGGTTGAGGTGAGTATACGGATAA | 2.43 | 0.338 | -0.673 | 0.113 | -0.399 | 1.01 | -0.0465 | -0.0669 | -0.473 | -0.159 | -0.598 | 0.491 | -0.365 | -0.461 | 0.527 | 1.84 | -0.347 | 0.849 | -0.2 | 1.89
CGTCCAAGGTCAGCACGTCAGTGAAAGCGACGTG | 5.32 | 3.11 | -0.0642 | 2.37 | -0.16 | 4.23 | 2.38 | 2.91 | 0.448 | 1.36 | 2.18 | 2.13 | 0.0717 | 0.0669 | 1.85 | 2.31 | 0.247 | 3.39 | 0.134 | 4.89
CCTATTAGTTGACCATAAGGGCAACCCAAGCTCG | 1.15 | 0.607 | 0.597 | 0.677 | 0.607 | 0.81 | 0.661 | 0.62 | 0.211 | 0.475 | 0.483 | 0.597 | 0.502 | 0.375 | 1.63 | 1.12 | 1.26 | 1.22 | 1.66 | 1.53
AGAATGAGCTTACCAAAGATCAGGGAAACGCTTG | -0.649 | -0.433 | -0.203 | -0.523 | -0.394 | -0.401 | 0.53 | 0.206 | 0.32 | -0.0483 | -0.815 | -0.433 | -0.258 | -0.198 | -0.572 | -0.428 | -0.462 | -0.0887 | -0.255 | -0.501
ACTCGGAGGACGAAGGTCAGAGCTACGCCAGTGA | 0.736 | 1.2 | -0.109 | 0.941 | -0.551 | 2.3 | 2.67 | 3.52 | 1.07 | 3.02 | -0.0159 | 0.85 | -1.22 | -0.524 | 1.01 | 1.4 | -0.0782 | 1.77 | 0.154 | 2.81
TCGCGTAGGTTACCAATGGGGCATTCAGCTTTCT | -0.205 | 1.54 | -0.559 | 1.01 | -0.67 | 0.898 | -0.342 | 0.743 | 1.41 | 0.958 | 1.28 | 0.245 | -1.11 | -0.793 | -0.721 | 0.0701 | -1.03 | 0.355 | -1.2 | 1.05
CCTGCTAGGTCAATGGTCCGCTAAAGCAGCTCGC | 2.77 | 2.19 | -0.135 | 1.19 | -0.102 | 2.6 | 2.12 | 2.94 | 0.46 | 1.87 | 4.03 | 3.49 | -0.758 | -0.248 | 0.967 | 0.521 | -0.206 | 1.27 | -0.566 | 3.68
TTACCAAGGTGAGCTGAGGTCGGTGATCCAACTC | 0.603 | 0.222 | -0.197 | 0.0956 | -1.13 | 1.07 | 0.209 | 0.517 | -0.0845 | 0.37 | 0.759 | 1.6 | -0.343 | -0.369 | -0.703 | 2.47 | -0.308 | 1.19 | -0.395 | 1.52
ATCTCTAGGTTACCAAGTTCAGTGAATGCCGAAC | 0.872 | 1.95 | 1.86 | 1.47 | 1.16 | 2.15 | 1.82 | 1.97 | 0.559 | 0.955 | 4.8 | 4.07 | 1.25 | 1.33 | 1.15 | 3.34 | 4.37 | 1.46 | 1.16 | 2.31
TCTCGGAGGACACAAAAGGTCAGAGCTCGACATC | 2.8 | 4.16 | 2.83 | 3.27 | 0.142 | 3.53 | 1.51 | 2.66 | 2.44 | 2.62 | 1.53 | 1.65 | -0.0324 | -0.692 | 3.51 | 3.82 | 0.682 | 4.29 | 1.33 | 4.08
CCGACTGTGGCAGAAAGGTTACCATACCATCCGG | 0.385 | 0.528 | 0.0726 | 0.75 | -0.636 | 2.16 | 2.03 | 3.65 | 1.73 | 3.6 | 0.332 | 0.812 | -0.741 | -1.03 | 0.662 | 0.984 | -0.427 | 1.47 | -0.0301 | 1.45
ACTAGTTGGTCAGCTCAGGTCACACACAATTCGG | 1.73 | 1.66 | 1.68 | 1.95 | 0.675 | 2.03 | 1.04 | 0.796 | -0.0327 | 0.521 | 1.24 | 2.1 | 0.448 | 1.3 | 1.64 | 3.54 | 0.961 | 2.58 | 1.11 | 2.7
GATACAGGGTTAAGGCCAGAGTACGCGTATTGAT | 1.24 | 0.758 | -0.124 | 0.741 | -0.621 | 2.23 | 1.45 | 1.5 | 0.167 | 0.884 | 0.369 | 1.16 | 0.272 | -0.564 | 0.996 | 0.615 | 0.108 | 1.28 | 0.426 | 1.7
GCTTACGGGACAAAGGTTATAGCATGAATAGAAT | 1.23 | 1.56 | 0.265 | 2.04 | -0.135 | 4.42 | 7.78 | 7.39 | 6.27 | 8.27 | 1.28 | 3.13 | 0.314 | 1.06 | 1.03 | 1.57 | 0.222 | 2.59 | 0.238 | 1.81
